Source: PubChem BioAssay (NCI)
This is part of a sample that, as a whole, favours compounds with a hit. Of some 83,000 tested, about 20% had one in any assay.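 Assay: single dose, 48 h. Readout: percent growth (0 = no net growth; negative = cell death). Active: <10.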 Activity calls are given as the source filed them.

What follows are compounds tested on MDA-MB-468 breast (assay: NCI-60 one-dose screen, 48 h (100 = growth as untreated, 0 = no growth, -100 = all killed)). Conditions: 10 µM unless noted.
With `Cc1ccc2c(n1)C(=O)C(Oc1ccc(Br)cc1)=CC2=O` the growth was 91.3% (inactive).
With `COc1ccc(/C=C/C(=O)c2ccc(NC(=O)CSc3nnc(-c4ccc(Cl)cc4)n3-c3ccccc3)cc2)cc1` the growth was 94.8% (inactive).
In the case of `CCCCNNC(=O)c1ccc(-c2cccc(F)c2F)cc1`, the growth is reported as -4.26% (active).
